# Results published in paper PMC11062922 (Nature Chemical Biology, 2023).
# Read-outs that look alike come from different tables or passages of the source.
# Experiments:
# Design in all cases: species or system human, MV4-11 + K-562 + COLO205 + SK-N-BE2 + OVCAR-8
# GARS = conditions: read-out: apparent Kd; compound concentrations: 100 nM and 1000 nM (sheet 'Samples'), CATDS: 0.112943260502492; n = 1
# MAP3K6 = conditions: read-out: apparent Kd; compound concentrations: 100 nM and 1000 nM (sheet 'Samples'), CATDS: 0.103040219928506; n = 1
# MTOR = conditions: read-out: apparent Kd; compound concentrations: 100 nM and 1000 nM (sheet 'Samples'), CATDS: 0.20477857042049299; n = 1
# PIK3C2A = conditions: read-out: apparent Kd; compound concentrations: 100 nM and 1000 nM (sheet 'Samples'), CATDS: 0.109461657335159; n = 1
# PIK3CA = conditions: read-out: apparent Kd; compound concentrations: 100 nM and 1000 nM (sheet 'Samples'), CATDS: 0.41958784794042803; n = 1
# PRKDC = conditions: read-out: apparent Kd; compound concentrations: 100 nM and 1000 nM (sheet 'Samples'), CATDS: 0.14221616768717599; n = 1
# RAB14 = conditions: read-out: apparent Kd; compound concentrations: 100 nM and 1000 nM (sheet 'Samples'), CATDS: 0.14270902117051201; n = 1
# GRK6 = conditions: read-out: apparent Kd, n = 1
# HSP90B1 = conditions: read-out: apparent Kd; compound concentrations: 100 nM and 1000 nM (sheet 'Samples'), CATDS: 0.138909392239214; n = 1
# MAP2K1 = conditions: read-out: apparent Kd; compound concentrations: 100 nM and 1000 nM (sheet 'Samples'), CATDS: 0.11714915098763; n = 1
# MAPK10 = conditions: read-out: apparent Kd, n = 1
# MAPK8 = conditions: read-out: apparent Kd; compound concentrations: 100 nM and 1000 nM (sheet 'Samples'), CATDS: 0.17853758786403801; n = 1
# MAPK9 = conditions: read-out: apparent Kd, n = 1
# JAK2 = conditions: read-out: apparent Kd; compound concentrations:100 nM and 1000 nM (sheet 'Samples'); n = 1
# NLK = conditions: read-out: apparent Kd; compound concentrations:100 nM and 1000 nM (sheet 'Samples'); n = 1
# GSK3A = conditions: read-out: apparent Kd, n = 1
# GSK3B = conditions: read-out: apparent Kd, n = 1
# MAP2K2 = conditions: read-out: apparent Kd; compound concentrations:100 nM and 1000 nM (sheet 'Samples'); n = 1
# RIOK2 = conditions: read-out: apparent Kd; compound concentrations:100 nM and 1000 nM (sheet 'Samples'); n = 1
# TGFBR2 = conditions: read-out: apparent Kd; compound concentrations:100 nM and 1000 nM (sheet 'Samples'); n = 1
# MAP3K11 = conditions: read-out: apparent Kd; compound concentrations:100 nM and 1000 nM (sheet 'Samples'); n = 1
# PRKCA = conditions: read-out: apparent Kd, n = 1
# PRKCB = conditions: read-out: apparent Kd, n = 1
# RET = conditions: read-out: apparent Kd; compound concentrations:100 nM and 1000 nM (sheet 'Samples'); n = 1
# STRADA = conditions: read-out: apparent Kd; compound concentrations:100 nM and 1000 nM (sheet 'Samples'); n = 1
# MAP3K1 = conditions: read-out: apparent Kd; compound concentrations:100 nM and 1000 nM (sheet 'Samples'); n = 1
# MAP4K5 = conditions: read-out: apparent Kd; compound concentrations:100 nM and 1000 nM (sheet 'Samples'); n = 1
# NUAK1 = conditions: read-out: apparent Kd; compound concentrations:100 nM and 1000 nM (sheet 'Samples'); n = 1
# NUAK2 = conditions: read-out: apparent Kd; compound concentrations:100 nM and 1000 nM (sheet 'Samples'); n = 1
# SLK = conditions: read-out: apparent Kd; compound concentrations:100 nM and 1000 nM (sheet 'Samples'); n = 1
# STK10 = conditions: read-out: apparent Kd; compound concentrations:100 nM and 1000 nM (sheet 'Samples'); n = 1
# MYLK3 = conditions: read-out: apparent Kd; compound concentrations:100 nM and 1000 nM (sheet 'Samples'); n = 1
# TNIK = conditions: read-out: apparent Kd; compound concentrations:100 nM and 1000 nM (sheet 'Samples'); n = 1
# ILK = conditions: read-out: apparent Kd; compound concentrations: 100 nM and 1000 nM (sheet 'Samples'), CATDS: 0.49132594031882498; n = 1
# MERTK = conditions: read-out: apparent Kd; compound concentrations:100 nM and 1000 nM (sheet 'Samples'); n = 1
# PRKCD = conditions: read-out: apparent Kd, n = 1
# PRKCQ = conditions: read-out: apparent Kd, n = 1
# RPS6KA6 = conditions: read-out: apparent Kd, n = 1
# RPS6KB1 = conditions: read-out: apparent Kd, n = 1
# PRKCI = conditions: read-out: apparent Kd; compound concentrations: 100 nM and 1000 nM (sheet 'Samples'), CATDS: 6.3639374568516094E-2; n = 1
# IARS = conditions: read-out: apparent Kd; compound concentrations:100 nM and 1000 nM (sheet 'Samples'); n = 1
# [1] = compound concentrations:100 nM and 1000 nM (sheet 'Samples')
structure (smiles),measurement,setting,value
Nc1ncnc2c1ncn2-c1cccc2ccccc12 [SKF-97184],potency estimated from few doses,GARS,1670 nM
same,potency estimated from few doses,MAP3K6,2270 nM
same,potency estimated from few doses,MTOR,419 nM
same,potency estimated from few doses,PIK3C2A,1840 nM
same,potency estimated from few doses,PIK3CA,132 nM
same,potency estimated from few doses,PRKDC,896 nM
same,potency estimated from few doses,RAB14,889 nM
CCC(=O)c1c(-c2ccccc2)c2cc(Cl)ccc2c(=O)n1Cc1cc(S(C)(=O)=O)n(CC(N)=O)n1 [TPKI-105],potency estimated from few doses,"GRK6; compound concentrations: 100 nM and 1000 nM (sheet 'Samples'), CATDS: 0.114980307902388",2180 nM
same,potency estimated from few doses,HSP90B1,1090 nM
same,potency estimated from few doses,MAP2K1,2010 nM
same,potency estimated from few doses,"MAPK10; compound concentrations: 100 nM and 1000 nM (sheet 'Samples'), CATDS: 0.46372584389591998",90.1 nM
same,potency estimated from few doses,MAPK8,543 nM
same,potency estimated from few doses,"MAPK9; compound concentrations: 100 nM and 1000 nM (sheet 'Samples'), CATDS: 0.26244745216645099",235 nM
c1ccc(-c2cnc3nccnn23)cc1 [AH20685XX],potency estimated from few doses,"GRK6; compound concentrations: 100 nM and 1000 nM (sheet 'Samples'), CATDS: 1",2060 nM
Cn1c(=O)c(Oc2ccc(F)cc2F)cc2cnc(NC3CCOCC3)nc21 [RO3304806-000],potency estimated from few doses,GRK6; [1],1350 nM
same,potency estimated from few doses,JAK2,603 nM
same,potency estimated from few doses,MAPK10; [1],1000 nM
same,potency estimated from few doses,MAPK9; [1],1780 nM
same,potency estimated from few doses,NLK,1620 nM
CC(C)c1ccc(Nc2nccc(-c3cnn4ncccc34)n2)cc1 [GW805758X],potency estimated from few doses,GSK3A; [1],888 nM
same,potency estimated from few doses,"GSK3B; compound concentrations: 100 nM and 1000 nM (sheet 'Samples'), CATDS: 0.16764618066406201",1460 nM
same,potency estimated from few doses,MAP2K2,2020 nM
same,potency estimated from few doses,RIOK2,1700 nM
same,potency estimated from few doses,TGFBR2,2000 nM
O=C(Nc1n[nH]c2nc(-c3ccco3)c(Br)cc12)C1CCN(Cc2ccccc2)C1.O=C(O)[C@H](O)[C@@H](O)C(=O)O (centres unmarked) [SB-742034-AC],potency estimated from few doses,GSK3A; [1],410 nM
CN(C)C/C=C/C(=O)Nc1ccc(C(=O)Nc2cccc(Nc3ncc(Cl)c(-c4c[nH]c5ccccc45)n3)c2)cc1 [THZ1],potency estimated from few doses,MAP3K11,743 nM
same,potency estimated from few doses,PRKCA; [1],191 nM
same,potency estimated from few doses,PRKCB; [1],727 nM
same,potency estimated from few doses,RET,921 nM
same,potency estimated from few doses,STRADA,2370 nM
C[C@@H](Oc1cc(-n2cnc3cc(-c4cnn(C)c4)ccc32)sc1C(N)=O)c1ccccc1Cl [GSK580432A],potency estimated from few doses,MAP3K1,129 nM
same,potency estimated from few doses,MAP4K5,1040 nM
same,potency estimated from few doses,NUAK1,598 nM
same,potency estimated from few doses,NUAK2,525 nM
same,potency estimated from few doses,SLK,615 nM
same,potency estimated from few doses,STK10,160 nM
C/C(Nc1ccc(S(N)(=O)=O)cc1)=C1/C(=O)Nc2ccccc21 [GW335962X],potency estimated from few doses,MYLK3,629 nM
same,potency estimated from few doses,TNIK,2260 nM
Cn1cc(C2=C(c3cn(C)c4cc(Cl)ccc34)C(=O)NC2=O)c2ccccc21 [RO0317597-000],potency estimated from few doses,ILK,1590 nM
same,potency estimated from few doses,"MAPK10; compound concentrations: 100 nM and 1000 nM (sheet 'Samples'), CATDS: 0.50898583433438105",1480 nM
O=C(Nc1n[nH]c2nc(-c3cccs3)c(Br)cc12)C1CCCC1 [SB-743341],potency estimated from few doses,GSK3A; [1],529 nM
same,potency estimated from few doses,GSK3B; [1],1070 nM
same,potency estimated from few doses,MERTK,1720 nM
CN(C)CC1CCn2c(c(C3=C(c4cn(C)c5ccccc45)C(=O)NC3=O)c3ccccc32)C1 (centres unmarked) [RO0318830-000],potency estimated from few doses,GSK3A; [1],43.8 nM
same,potency estimated from few doses,GSK3B; [1],53.4 nM
same,potency estimated from few doses,"PRKCA; compound concentrations: 100 nM and 1000 nM (sheet 'Samples'), CATDS: 0.195929094272485",30.2 nM
same,potency estimated from few doses,PRKCB; [1],88.5 nM
same,potency estimated from few doses,PRKCD; [1],34.5 nM
same,potency estimated from few doses,PRKCQ; [1],123 nM
same,potency estimated from few doses,RPS6KA6; [1],56.8 nM
same,potency estimated from few doses,RPS6KB1; [1],1600 nM
Nc1n[nH]c2nnc(-c3ccccc3)c(-c3ccccc3)c12 [GW554060X],potency estimated from few doses,GSK3A; [1],424 nM
same,potency estimated from few doses,GSK3B; [1],833 nM
O=C(Nc1cccnc1)c1cc(-c2ccnc(F)c2)ccc1OCc1ccccc1 [GSK2578215],potency estimated from few doses,JAK2,322 nM
Cn1cc(C2=C(c3cn(C)c4cc(C(=O)O)ccc34)C(=O)NC2=O)c2ccccc21 [RO0319318-000],potency estimated from few doses,"GSK3A; compound concentrations: 100 nM and 1000 nM (sheet 'Samples'), CATDS: 0.46645523537497902",612 nM
same,potency estimated from few doses,"GSK3B; compound concentrations: 100 nM and 1000 nM (sheet 'Samples'), CATDS: 0.53874330478413901",458 nM
Cl.Cn1cc(C2=C(c3c4n(c5ccccc35)CCC(CN)C4)C(=O)NC2=O)c2ccccc21 (centres unmarked) [RO0318425-001],potency estimated from few doses,"GSK3A; compound concentrations: 100 nM and 1000 nM (sheet 'Samples'), CATDS: 7.9505519232768704E-2",383 nM
same,potency estimated from few doses,"GSK3B; compound concentrations: 100 nM and 1000 nM (sheet 'Samples'), CATDS: 0.10826194795631",122 nM
same,potency estimated from few doses,"PRKCA; compound concentrations: 100 nM and 1000 nM (sheet 'Samples'), CATDS: 0.4123063070702",8.81 nM
same,potency estimated from few doses,"PRKCB; compound concentrations: 100 nM and 1000 nM (sheet 'Samples'), CATDS: 0.195628585726322",30 nM
same,potency estimated from few doses,"PRKCD; compound concentrations: 100 nM and 1000 nM (sheet 'Samples'), CATDS: 0.18341156503501599",34.1 nM
same,potency estimated from few doses,PRKCI,1630 nM
same,potency estimated from few doses,"PRKCQ; compound concentrations: 100 nM and 1000 nM (sheet 'Samples'), CATDS: 0.13479681678754199",67.5 nM
same,potency estimated from few doses,"RPS6KA6; compound concentrations: 100 nM and 1000 nM (sheet 'Samples'), CATDS: 9.8162959720225998E-2",167 nM
same,potency estimated from few doses,"RPS6KB1; compound concentrations: 100 nM and 1000 nM (sheet 'Samples'), CATDS: 7.7658945876463797E-2",429 nM
Cn1cc(C2=C(c3cccc(OC[C@H](O)CO)c3)C(=O)NC2=O)c2ccccc21 [RO3206173-000],potency estimated from few doses,"GSK3A; compound concentrations: 100 nM and 1000 nM (sheet 'Samples'), CATDS: 0.54568324377959498",6.06 nM
same,potency estimated from few doses,"GSK3B; compound concentrations: 100 nM and 1000 nM (sheet 'Samples'), CATDS: 0.46137484559858299",8.49 nM
CN1CCN(Cc2ccc(-c3cc4ncnc(Nc5ccc(OCc6cccc(F)c6)c(Cl)c5)c4s3)o2)CC1 [GW784684X],potency estimated from few doses,IARS,1610 nM
